# Data: the supplement of paper PMC8728848
# The sample as a whole holds a higher share of the strongest signals than the screen did.
# B1: SLR2P2A3 (Tachypleus tridentatus), TAL2_TACTR (protein)
# chain: MEKGTPPTHDSDNWMGRAKKIGNGGWNQFQFLFFDPNGYLYAVSKDKLYKASPPQSDTDNWIARATEIGSGGWSGSKFLFFHPNGYLYAVHGQRLYKALPPVSNQD
# Key:
# Assay in all cases: glycan array binding signal (z-score within array); higher = stronger binding
# Conditions in all cases: glycan notation: IUPAC condensed, linker removed
# Fuc(a1-2)[Gal(a1-3)]Gal = target: Fuc(a1-2)[Gal(a1-3)]Gal
# Outline: (§1)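 The binding signal is a Z-score computed within each array. Data were drawn from 3228 arrays in the Consortium for Functional Glycomics database, restricted to those with a known protein sequence. Scores were averaged over arrays of the same protein sequence at different concentrations or buffers, and over linkers, and negative values can be taken as non-binding.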
# [1] = target: Fuc(a1-2)[Gal(a1-3)]Gal(b1-4)Glc
# Outline: as §1
# [2] = target: Fuc(a1-2)[Gal(a1-4)]Gal(b1-4)GlcNAc
# Outline: as §1
# [3] = target: Fuc(a1-2)[GalNAc(a1-4)]Gal(b1-4)GlcNAc
# Outline: as §1
# Fuc(a1-4)GlcNAc = target: Fuc(a1-4)GlcNAc
# Outline: as §1
# Gal(a1-3)Gal = target: Gal(a1-3)Gal
# Outline: as §1
# [4] = target: Gal(b1-3)GlcNAc(b1-3)Gal(b1-3)GlcNAc
# Outline: as §1
# Gal3S(b1-4)GlcNAc6S = target: Gal3S(b1-4)GlcNAc6S
# Outline: as §1
# GalNAc(a1-3)Gal = target: GalNAc(a1-3)Gal
# Outline: as §1
# GlcA(b1-3)GlcNAc = target: GlcA(b1-3)GlcNAc
# Outline: as §1
# [5] = target: GlcNAc(a1-3)Gal(b1-4)GlcNAc
# Outline: as §1
# [6] = target: GlcNAc(a1-6)Gal(b1-4)GlcNAc
# Outline: as §1
# GlcNAc(b1-3)Gal(b1-4)Glc = target: GlcNAc(b1-3)Gal(b1-4)Glc
# Outline: as §1
# Neu5Ac(a2-6)GalNAc = target: Neu5Ac(a2-6)GalNAc
# Outline: as §1
# [7] = target: Neu5Ac(a2-8)Neu5Ac(a2-3)[GalNAc(b1-4)]Gal(b1-4)Glc
# Outline: as §1
# Neu5Gc(a2-3)Gal(b1-4)Glc = target: Neu5Gc(a2-3)Gal(b1-4)Glc
# Outline: as §1
# [8] = target: Neu5Gc(a2-3)Gal(b1-4)GlcNAc
# Outline: as §1
# Neu5Gc(a2-6)GalNAc = target: Neu5Gc(a2-6)GalNAc
# Outline: as §1
binder,measurement,setting,value
B1,glycan array binding signal (z-score),Fuc(a1-2)[Gal(a1-3)]Gal,-0.054
same,glycan array binding signal (z-score),[1],-0.191
same,glycan array binding signal (z-score),[2],-0.148
same,glycan array binding signal (z-score),[3],7.28
same,glycan array binding signal (z-score),Fuc(a1-4)GlcNAc,-0.416
same,glycan array binding signal (z-score),Gal(a1-3)Gal,-0.317
same,glycan array binding signal (z-score),[4],-0.344
same,glycan array binding signal (z-score),Gal3S(b1-4)GlcNAc6S,-0.09
same,glycan array binding signal (z-score),GalNAc(a1-3)Gal,6.13
same,glycan array binding signal (z-score),GlcA(b1-3)GlcNAc,0.168
same,glycan array binding signal (z-score),[5],5.44
same,glycan array binding signal (z-score),[6],6.84
same,glycan array binding signal (z-score),GlcNAc(b1-3)Gal(b1-4)Glc,5.09
same,glycan array binding signal (z-score),Neu5Ac(a2-6)GalNAc,-0.16
same,glycan array binding signal (z-score),[7],-0.279
same,glycan array binding signal (z-score),Neu5Gc(a2-3)Gal(b1-4)Glc,-0.253
same,glycan array binding signal (z-score),[8],-0.059
same,glycan array binding signal (z-score),Neu5Gc(a2-6)GalNAc,-0.125
